Measurements from PubChem BioAssay AID651604 (The Scripps Research Institute Molecular Screening Center, 2012).
The whole screen tested about 1,500 compounds, of which about 1,400 (93%) were called active. No stated cut-off is given here; in the data, active means inhibition above about 9.5%; inactive means the rest. The set was probably picked from earlier hits. Not all results are given here.

Test: binders of control antibody PGV04, counter-screen for PG9 antibody binder project, biochemical, TR-FRET, distinct HIV envelope site (AID 651604)
Conditions: TR-FRET PGV04 antibody-gp120 binding, at 6.7 µM, active compounds read high
In the case of `CCCc1nc(SCC(=O)Nc2ccc(S(=O)(=O)N(C)C)cc2)c2ccccc2n1`, the inhibition is reported as 41% (active).
For `CC1(C)Cc2ccccc2-c2[nH]c(=S)[nH]c(=O)c21`, the inhibition was 7.23% (inactive).
For `Cc1cc(C)cc(NC(=O)C2CCCN(S(=O)(=O)c3ccc4[nH]c(=O)ccc4c3)C2)c1` (stereo not drawn), the inhibition was 34.2% (active).
In the case of `O=C1C(=O)N(CCN2CCOCC2)C(c2cccc(Cl)c2)/C1=C(/O)c1ccc2c(c1)OCO2` (stereo not drawn), the inhibition is reported as 42.7% (active).
With `COc1ccc(-c2c(C)nn3c(N4CCC(C(=O)N5CCCCC5)CC4)cc(C)nc23)cc1OC` the inhibition was 12.2% (active).
For `COc1ccc(CC(=O)Nc2ccc(-c3nnc(-c4ccccc4)o3)cc2)cc1`, the inhibition was 24.6% (active).
For `CC(=O)c1sc(NC(=O)CCCOc2ccccc2C)nc1C`, the inhibition was 29.6% (active).
In the case of `N#Cc1c(N)nc2c3c(sc(=N)c2c1N)NC(=O)CC3c1ccccc1Cl` (stereo not drawn), the inhibition is reported as 37% (active).
With `Cc1ccc(-c2cc(C(=O)NCc3cn(C)nc3C)c3cc(Br)ccc3n2)cc1` the inhibition was 25.8% (active).
With `CC(=O)c1cc(C#N)c(SCC(=O)Nc2nccs2)nc1C` the inhibition was 51.4% (active).
In the case of `O=C(Oc1ccccc1)Oc1ccc2c(c1)oc(=O)c1ccccc12`, the inhibition is reported as 46.4% (active).
In the case of `COCCNC(=O)c1cc2c(Br)ccc(Br)c2nc1N`, the inhibition is reported as 20.9% (active).
With `CC(C)OCCCNC(=O)c1cc(Sc2ccc(F)cc2)nc2ccccc12` the inhibition was 28.9% (active).
For `CCOC(=O)c1c(C)[nH]c(C(=O)OCC(=O)c2ccc(OC)cc2OC)c1C`, the inhibition was 54.4% (active).
In the case of `COc1ccc(-c2csc(NC(=O)c3ccc(N4C(=O)CCC4=O)cc3)n2)cc1OC`, the inhibition is reported as 20.8% (active).
In the case of `COC(=O)C1=C(C)N(Cc2ccccc2C(F)(F)F)C(=NCc2ccc(OC)cc2)NC1c1cccc(C(F)(F)F)c1` (stereo not drawn), the inhibition is reported as 6.34% (inactive).
In the case of `C=CCOc1cccc(C2C(C(=O)c3ccc(C)o3)=C(O)C(=O)N2CCCn2ccnc2)c1` (stereo not drawn), the inhibition is reported as 22.6% (active).
In the case of `CC(=O)c1sc2nc(SCC(=O)N3CCCCC3)[nH]c(=O)c2c1C`, the inhibition is reported as 32.7% (active).
For `Cc1cc2c(cc1C)N1C(=O)c3cc4ccccc4cc3NC(=O)C1C(=O)N2` (stereo not drawn), the inhibition was 17% (active).
In the case of `O=C(COC(=O)c1ccc2c(c1)OCCO2)NCc1ccccc1Cl`, the inhibition is reported as 33.7% (active).
In the case of `CCCOc1ccc(C2C(C(=O)c3ccc(C)o3)=C(O)C(=O)N2CCCn2ccnc2)cc1` (stereo not drawn), the inhibition is reported as 65.3% (active).
In the case of `N#Cc1ccccc1NC(=O)c1cccc(COc2ccc(Cl)cc2Cl)c1`, the inhibition is reported as 24.8% (active).
In the case of `Cc1c(-c2ccccc2)nc(N)c(C#N)c1-c1cccs1`, the inhibition is reported as 27.9% (active).
With `COc1ccc(Cl)cc1NC(=O)Cn1nc(-c2ccc(C)cc2)n(C)c1=S` the inhibition was 26.6% (active).
In the case of `C=CCn1c(=NC(=O)c2ccc(S(=O)(=O)N3CCCC3)cc2)sc2cc(NC(C)=O)ccc21`, the inhibition is reported as 43% (active).
With `O=C(Nc1c(Br)cc2c(c1Br)Cc1cc([N+](=O)[O-])ccc1-2)C(Cl)Cl` the inhibition was 79.2% (active).
For `COC(=O)c1ccc(NC(=S)Nc2cccc(C)n2)cc1`, the inhibition was 16.1% (active).
For `COc1ccc(CCNC(=O)CSc2nc(-c3ccc(OC)c(OC)c3)ccc2C#N)cc1`, the inhibition was 38.1% (active).
For `Fc1cc(F)c2nc(Nc3nc4c(F)cccc4s3)sc2c1`, the inhibition was 15.5% (active).
For `CCOc1cc2ccccc2cc1C(=O)Nc1ccccn1`, the inhibition was 16.9% (active).
In the case of `O=C(N=C1SC2CS(=O)(=O)CC2N1Cc1ccccc1)c1ccccc1` (stereo not drawn), the inhibition is reported as 46.9% (active).
In the case of `O=C(Nc1nnc(-c2ccccc2F)s1)c1ccccc1F`, the inhibition is reported as 36.9% (active).
With `O=C(O)CCCCCNc1ncnc2ccc(Br)cc12` the inhibition was 30.4% (active).
In the case of `CCOc1cccc(NC(=O)Cn2nc(-c3ccc4c(c3)OCCO4)ccc2=O)c1`, the inhibition is reported as 25.3% (active).
With `Cc1nc2cc(NC(=O)CSc3nc4c(C)cccc4cc3C#N)ccc2s1` the inhibition was 59.1% (active).
With `O=C(O)CCC(=O)Nc1nc2ccc([N+](=O)[O-])cc2s1` the inhibition was 5.74% (inactive).
With `COc1ccc(-n2nnnc2-c2nc3ccccc3s2)cc1` the inhibition was 59.6% (active).
For `CCOc1ccc2cc(C#N)c(SCC(=O)OC)nc2c1`, the inhibition was 65.8% (active).
In the case of `CCc1ccc(NC(=O)CSc2nnc(-c3cnccn3)n2Cc2ccco2)cc1`, the inhibition is reported as 29.1% (active).
For `COc1cccc(NS(=O)(=O)c2ccc3[nH]cc(C(=O)NCCCOC(C)C)c(=O)c3c2)c1`, the inhibition was 19.8% (active).
For `N#C/C=C1\Sc2ccccc2C(=O)N1CC(=O)N1CCN(S(=O)(=O)c2ccccc2)CC1`, the inhibition was 36.9% (active).
With `COCCCNc1nc2c(-c3cccc(C)c3)nnn2c2ccc(Cl)cc12` the inhibition was 30.7% (active).
In the case of `CCOc1ccc(C(=O)COC(=O)c2ccc(-n3cnnn3)cc2)cc1`, the inhibition is reported as 34% (active).
With `Cc1nc2nc(SCC(=O)c3ccccc3)[nH]c2cc1Br` the inhibition was 46.9% (active).
In the case of `Cc1cc(Br)ccc1NC(=O)c1sc2ncn(CC(=O)N3CCN(c4ccccn4)CC3)c(=O)c2c1C`, the inhibition is reported as 15.6% (active).
In the case of `COc1cccc(-c2ccc(C#N)c(SCC(=O)NCCc3ccc(Cl)cc3)n2)c1`, the inhibition is reported as 13% (active).
For `CCCCNC(=O)CSc1nc2n[nH]c(C)c2c(=N)n1-c1cccc(Cl)c1C`, the inhibition was 63.2% (active).
In the case of `Cc1cccc(Nc2nc3c(S(=O)(=O)c4ccccc4)nnn3c3ccccc23)c1C`, the inhibition is reported as 34.2% (active).
For `O=C(Nc1cccc(S(=O)(=O)Nc2ccc(Cl)cc2)c1)c1ccc2c(c1)OCCO2`, the inhibition was 34.2% (active).
For `O=C(C1=C(O)C(=O)N(Cc2ccccc2)C1c1ccco1)c1ccco1` (stereo not drawn), the inhibition was 39.4% (active).
In the case of `COc1cccc(-n2c(SCC(=O)c3c[nH]c4ccccc34)nc3ccccc3c2=O)c1`, the inhibition is reported as 32.9% (active).
For `Cc1ccc(-n2c(SCC(=O)NCCC3=CCCCC3)nc3n[nH]c(C)c3c2=N)cc1Cl`, the inhibition was 27.8% (active).
In the case of `S=c1[nH]c2ccccc2c2ccccc12`, the inhibition is reported as 11.6% (active).
In the case of `N#Cc1c(-c2cccs2)nc(SCC(=O)c2ccc(Br)cc2)[nH]c1=O`, the inhibition is reported as 38.1% (active).
With `N#Cc1ccccc1Sc1ccccc1C(=O)OCC(=O)NC1CCCCC1` the inhibition was 45.7% (active).
With `Cc1ccc(-n2ncc3c(=O)n(-c4ccc(C)c(C)c4)c(-c4ccco4)nc32)cc1` the inhibition was 11.9% (active).
For `CCn1c(SCC(=O)Nc2cccc(F)c2)nnc1-c1cc2cc(Br)ccc2o1`, the inhibition was 58.4% (active).
For `Cn1c(=S)sc2ccc3ccccc3c21`, the inhibition was 15.2% (active).
With `CCn1nnc2cc(C(=O)Nc3ccc(C(=O)OC(C)C)cc3)ccc21` the inhibition was 37% (active).
In the case of `O=C(NCc1ccc(Cl)cc1)c1cc2c(nc3sccn32)s1`, the inhibition is reported as 30.7% (active).
In the case of `C=CCn1c(=NC(=O)c2cccs2)sc2cc(NC(C)=O)ccc21`, the inhibition is reported as 12.5% (active).
With `Cc1nc(-c2ccccc2)sc1-c1nc(-c2ccccc2)ncc1S(=O)(=O)c1ccccc1` the inhibition was 11.5% (active).
For `O=C1COc2ccc(C(=O)COC(=O)c3ccccc3Cl)cc2N1`, the inhibition was 32.6% (active).
